Data published in PubChem BioAssay (EPA / NIEHS).
Results filed as inconclusive are left out. Calls of active or inactive are those of the source. The calls were made as follows: active = hit-call score of the fitted dose curve at least 0.9, where 1 is the maximum; inconclusive = response in the unintended direction; inactive = score below 0.9.

biological target: Retinoic acid receptor RXR-alpha (Homo sapiens) (UniProt P19793); test: ATG_RXRa_TRANS: Attagene TRANS-FACTORIAL HepG2 Assay for human Retinoid X Receptor alpha (RXRa) (AID 2283012)
Protocol: ATG_TRANS is a cell-based, multiplexed-readout assay that uses HepG2, a human liver cell line, with measurements taken at 24 hours after chemical dosing in a 24-well plate.ATG_RXRa_TRANS is one of 30 assay component(s) measured or calculated from the ATG_TRANS assay. It is designed to make measurements of mRNA induction, a form of inducible reporter, as detected with fluorescence intensity signals by Reverse transcription polymerase chain reaction (RT-PCR) and Capillary electrophoresis technology.Data from the assay component ATG_RXRa_TRANS was analyzed into 1 assay endpoint. This assay endpoint, ATG_RXRa_TRANS, was analyzed in the positive analysis fitting direction relative to DMSO as the negative control and baseline of activity. Using a type of inducible reporter, measures of mRNA for gain-of-signal activity can be used to understand the reporter gene at the transcription factor-level as they relate to the gene RXRA. Furthermore, this assay endpoint can be referred to as a primary readout, because this assay has produced multiple assay endpoints where this one serves a reporter gene function. To generalize the intended target to other relatable targets, this assay endpoint is annotated to the nuclear receptor intended target family, where the subfamily is non-steroidal.
Human liver HepG2 cells are transiently transfected with multiple reporter transcription units (MRTUs) in 6-well plates using FuGene 6 reagent (Roche; 3 ml FuGene/1 mg DNA). The MRTU constructs are regulated by a cis-regulating element (promoter). […] A major difference between the CIS and TRANS system is that in CIS activities of endogenous TFs are measured, whereas the TRANS assay evaluates changes in activities of exogenous, chimeric NR-Gal4 proteins. […] At the end of 24 hour incubation, total RNA was isolated using TriZol reagent (Invitrogen). The isolated RNA is then reverse-transcribed using oligo(dT) primer and Mo-MLV reverse transcriptase (Invitrogen) with DNAse I (Ambion) treatment for 30 min. The one-tenth of the produced cDNA was amplified by PCR using Taq DNA polymerase (Invitrogen) and two reporter sequence-specific primers. The PCR products were fluorescently labeled by primer extension with 6-arboxyfluorescein (6-FAM) 5'-labeled reporter sequence-specific primer (2 min at 95 C, 20 s at 68 C and 10 min at 72 C) and these products were digested with 5U of HpaI (New England Biolabs) for 2h at 37 C. The fragments were purified using Qiaquick PCR columns (Qiagen), analyzed on an ABI 3130xL genetic analyzer (Applied Biosystems) with peak positions identified by using a set of X-rhodamine (ROX)-labeled MapMarker1000 molecular weight standards (BioVentures). The raw capillary electrophoresis data was processed using Attagraph software (Attagene).

Retinoic acid receptor RXR-alpha (Homo sapiens), sequence (P19793 whole entry, looked up): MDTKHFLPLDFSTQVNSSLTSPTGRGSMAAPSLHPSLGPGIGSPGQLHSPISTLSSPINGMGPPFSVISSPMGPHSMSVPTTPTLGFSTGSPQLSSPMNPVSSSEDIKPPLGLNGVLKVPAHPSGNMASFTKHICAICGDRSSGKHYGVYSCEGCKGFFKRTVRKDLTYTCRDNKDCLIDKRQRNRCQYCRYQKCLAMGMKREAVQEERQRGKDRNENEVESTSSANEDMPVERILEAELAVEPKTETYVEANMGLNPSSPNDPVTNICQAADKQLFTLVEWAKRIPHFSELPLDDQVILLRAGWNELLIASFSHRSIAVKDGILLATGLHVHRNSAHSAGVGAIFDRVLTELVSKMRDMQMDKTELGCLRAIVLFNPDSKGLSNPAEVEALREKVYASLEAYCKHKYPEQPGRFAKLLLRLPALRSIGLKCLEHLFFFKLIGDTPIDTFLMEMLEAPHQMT

outcome, inactive:
Clc1nc(C(Cl)(Cl)Cl)c(Cl)c(Cl)c1Cl
Nc1cc(Cl)c(O)c(Cl)c1
Cc1cccc(Nc2ccccc2C(=O)O)c1C
CCCCO
S=C(S)NCCNC(=S)S
C[C@H]1C[C@@H]2[C@H]([C@@H](O)C[C@@]3(C)[C@H]2CC[C@]3(O)C(=O)CO)[C@@]2(C)C=CC(=O)C=C12
CCCC1CCC(=O)O1 (stereo not given)
C=CC[N+](C)(C)CC=C
O=C1CCCCCCCCCCOCCCCO1
CCCCCOC(=O)CCC
CCCCNC(=O)NS(=O)(=O)c1ccc(C)cc1
C=C(C)C(=O)OCc1ccccc1
O=C(O)CN(CCN(CC(=O)O)CC(=O)O)CCN(CC(=O)O)CC(=O)O
NC(N)=NC(=O)c1nc(Cl)c(N)nc1N
CCCC(C)C=O (stereo not given)
C=CC(=O)OCCn1c(=O)n(CCOC(=O)C=C)c(=O)n(CCOC(=O)C=C)c1=O
OC1OC[C@@H](O)[C@H](O)[C@H]1O (stereo not given in full)
CC(=O)/C=C/C1=C(C)CCCC1(C)C
CSc1nnc(C(C)(C)C)c(=O)[nH]1
CN(CCOc1ccc(CC2SC(=O)NC2=O)cc1)c1ccccn1 (stereo not given)
CC(=O)C(C)=O
CC(C)C1CCC(O)CC1 (stereo not given)
NCCCCCCN
CCCC(=O)OCCC(C)CCC=C(C)C (stereo not given)
Clc1ccc2c(c1)C(N1CCNCC1)=Nc1ccccc1O2
CCN(CC)c1ccc(C(=C2C=CC(=[N+](CC)CC)C=C2)c2ccc(S(=O)(=O)O)cc2S(=O)(=O)[O-])cc1
CC(=O)C(=O)O
OCC(CO)(CO)COCC(CO)(CO)CO
O=Cc1ccc(Cl)c([N+](=O)[O-])c1
Cc1ccc(O)c(C(C)(C)C)c1
Cc1cc(C2(c3cc(C)c(O)cc3C)OS(=O)(=O)c3ccccc32)c(C)cc1O
BrC1CCC(Br)C(Br)CCC(Br)C(Br)CCC1Br (stereo not given)
C/C=C(\C)C(=O)OCc1ccccc1
O=C(O)c1cccc(C(F)(F)F)c1
O=P(c1ccccc1)(c1ccccc1)c1ccccc1
CC(=O)Nc1ccc(C)cc1C
Cc1cccc(C)c1C
Cc1ccc(C(=O)c2cc(O)c(O)c([N+](=O)[O-])c2)cc1

AC50, active:
CC(C)=CCCC(C)=CCCC(C)=CCO 100 µM
C#C[C@]1(O)CC[C@H]2[C@@H]3CCC4=Cc5oncc5C[C@]4(C)[C@H]3CC[C@@]21C 120 µM
